Pf Dd2 growth: qHTS Primary assay for Inhibitors of Plasmodium falciparum Dd2 growth in vitro | P. falciparum Dd2 growth, SYBR Green, 72 h | Potency, µM (highest dose often 28.9 µM), for the others: at the highest dose activity, negative = inhibition, hits mostly inhibitors | 4.3% of 120,000 active | AID 1347417, 2020; active = well fitted inhibition curve with a large enough effect;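 also: plate controls were DMSO vehicle for no effect and reference drug for full effect; nearly all actives have a fitted effect of over 65% in size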
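Readout: SYBR Green fluorescence, 485 nm excitation, 535 nm emission, after ~16 h lysis at 37C. Before that, Dd2-infected red cells (2.5% hematocrit) grew 72 h with compound, 29 uM top final concentration.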
* marks the source's active call; other numbers are inactive results; i = inactive; [ ] = dose if it differs, or a comment. Shown is part of a subset that was picked to be rich in hits. Potency is read from the fitted curve at half-maximal effect.

SMILES	Pf Dd2 growth
Cc1ccc(-c2nnc(Nc3ccc(Br)cc3)c3ccccc23)cc1S(=O)(=O)NCC1CCCO1 (stereo not given)	10µM*
Cn1ncc2c(NCCc3cn4ccccc4n3)nc(C3CCCC3)nc21	i
O=C(C1CCN(C(=O)N2CC3CC(C2)[C@H]2CCCC(=O)N2C3)CC1)N1CCN(C2CCCCC2)CC1 (stereo not given in full)	i
COc1cccc(CN2CCCCCNC(=O)CC2c2ccccc2)c1OC (stereo not given)	11.2µM*
CCC(C(=O)NC1CCN(c2cnn(C)c(=O)c2)CC1)c1ccccc1 (stereo not given)	-0.8%
CCOC(=O)c1c(S(=O)(=O)N2CCCC(C(=O)N3CCN(c4cccc(C)c4C)CC3)C2)c(C)n(C)c1C (stereo not given)	1.12µM*
CCOC(=O)N1CCc2c(sc3c2c(=O)n(-c2ccc(Cl)cc2)c(=O)n3CC(C)C)C1	17.2%
Cc1ccc(Cn2c(C3CCN(C(=O)c4sccc4C)CC3)n[nH]c2=O)cc1	-15.6%
COc1ccc(CC(=O)N2CC(=O)Nc3ccc(Br)cc3C2c2ccc(F)cc2)cc1 (stereo not given)	-17.6%
COC(=O)[C@@H]1Cc2c([nH]c3ccccc23)[C@H]2C[C@@H](NCCNC(C)=O)C[C@@H](c3ccc(C)cc3)N21	i
Cc1ccc(CN2C(=O)COC[C@H]2C(=O)Nc2cc(F)cc(F)c2)cc1	-14.0%
CCN(CC)Cc1nc(C2(O)CCN(Cc3ccc(C(F)(F)F)cc3)CC2)cs1	11.2µM*
CCN(CC)Cc1cnc2c(C(=O)NCCc3c[nH]c4ccccc34)cnn2c1	8.91µM*
CN1CCCC1CCn1nc(C2CCNCC2)n(Cc2ccccc2)c1=O (stereo not given)	-3.9%
Cc1nc(C)c(C(=O)N2CCC3(CC2)CCC(O)(CN(C)C)CC3)s1	-5.4%
COc1cccc(CN2C[C@@H](CO)[C@H](c3nc(C)no3)C2)c1OC	i
Cc1ccc(CN(Cc2ccco2)C(=O)COc2ccc(C)c(C)c2)cc1	-9.7%
COc1ccc(-c2noc(-c3nc(-c4ccc(N(C)C)cc4)no3)n2)cc1OC	-4.8%
Oc1ccc(-c2nc(C3CC3)nc3c2CCN(Cc2ccc(OC(F)(F)F)cc2)CC3)cc1	-1.6%
CCOc1ccc(-c2ccnc(N3CCC(NC(C)=O)CC3)n2)cc1C(=O)O	3.4%
COC[C@H]1NC(=O)CC[C@H]1C(=O)NCc1ccccc1OC	-28.9%
CC1CN(C(=O)N2CCC(C(=O)NCCC3=CCCCC3)CC2)c2ccccc2O1 (stereo not given)	-10.8%
C[C@@H](NCC1CCCC1)c1onc(-c2cccnc2)c1C(=O)O	18.7%[44.1 µM]
CN1CC(=O)N2CCN(Cc3csc(-c4ccccc4)n3)CC2C1=O (stereo not given)	-4.6%
Cc1cc(C(=O)N2CC[C@@H]3CN(S(C)(=O)=O)[C@@H]3C2)c(C)o1	-1.0%
SMILES	Pf Dd2 growth
COc1cccc(CNC(=O)Cn2c(N3CCc4ccccc4C3)nc(C)cc2=O)c1	-20.0%
Cc1ncsc1C1N(C2CCN(C(=O)C3CCC3)CC2)C(=O)C12CCCC2 (stereo not given)	-3.8%
Cc1cc(Br)ccc1NC(=O)C1CCN(S(=O)(=O)c2ccc(Br)s2)CC1	-18.4%
CCOC(=O)c1cc(-c2ccccc2)n(CCCC(=O)Nc2ccc(C)cc2Cl)c1C	i
Cc1nc(C2CC(O)C2)cc(N2CCC(c3nc(C(C)C)no3)CC2)n1 (stereo not given)	-1.9%
CC(C)Oc1ccc(CNC(=O)c2ccc3c(c2)nc2n3CCCCC2)cc1	-14.9%
O=C(COc1ccccc1)N1CCN(c2cc(C(F)(F)F)ncn2)CC1	-27.6%
Cc1ccccc1OCc1nc2ccccc2n1Cc1ccccc1Cl	27.3%
COc1ccc(Cl)cc1NC(=O)Cn1cnc2sc(C)c(S(=O)(=O)N3CCN(c4ccccc4OC)CC3)c2c1=O	10µM*
CN(CC1CCOCC1)S(=O)(=O)Cc1ccccc1	-12.5%
OCC1(Cc2ccc(Cl)cc2)CCNCC1	-19.2%
Cc1cnc(C(=O)N2CCCCCCNC(=O)[C@@H]3C[C@@H](C(=O)N4CCc5ccccc5C4)C[C@@H]32)cn1	-16.3%
CCOc1ccc(C(=O)c2cn(Cc3ccc(Cl)cc3)c3cc(OC)c(OC)cc3c2=O)cc1	7.94µM*
CCc1cnc(C)nc1N1CCN(Cc2ccccc2F)C(CCO)C1 (stereo not given)	-27.0%
O=C(/C=C/c1ccc(F)cc1)Nc1nc2n(n1)C(c1ccc(Cl)cc1)C=C(c1ccccc1)N2 (stereo not given)	11.2µM*
Cc1ccc(F)cc1NC(=O)c1ccc(Cn2nc(N3CCN(c4ccccc4)CC3)ccc2=O)o1	11.2µM*
Cc1cccc(-c2nc(C3CC(=O)N(c4ccc(F)c(Cl)c4)C3)no2)c1 (stereo not given)	55.3%
CC(C)(C)C(=O)N1CC[C@@H]2[C@H]1C(=O)N(c1ccc(F)c(Cl)c1)C(=O)N2Cc1ccccc1	-10.7%
Cc1nc(-c2ccc(C)c(S(=O)(=O)N3CCC(C(=O)Nc4ccc(Cl)cc4)CC3)c2)no1	11.2µM*
COc1ccc(CCNC(=O)c2cnn(-c3cccc(C)c3)c2C2CCN(C(=O)OC(C)(C)C)CC2)cc1OC	11.2µM*
COCC(=O)N1CC(C(=O)Nc2ccccn2)C2(CCOCC2)C1 (stereo not given)	15.4%
COc1ccc(C(=O)N2CCC(C(=O)Nc3ccc(OC)cc3OC)CC2)cc1	52.4%
O=C(NCc1ccccc1F)C1CCN(C(=O)c2ncn3c2COC(c2ccccc2)C3)CC1 (stereo not given)	-16.1%
CC1CCCN(C(=O)c2coc(COc3cccc(F)c3F)n2)C1 (stereo not given)	-18.5%
Cc1noc(C)c1S(=O)(=O)N1CCc2nn(C)c(=O)n2CC1	-4.9%
SMILES	Pf Dd2 growth
CCOC(=O)C1(Cc2ccc(F)cc2)CCCNC1 (stereo not given)	2.82µM*
CCCOc1ccc(-c2nn(-c3ccccc3)cc2C2NC(=O)NC(C)=C2C(=O)OC)cc1C (stereo not given)	10µM*
CN1CCC(N2CCN(C(=O)CCc3ccccc3)CC2)C1=O (stereo not given)	16.0%
O=C(O)[C@@H]1CN(S(=O)(=O)N2CCOCC2)C[C@H]1c1cccnc1	-10.1%
COCCNC(=O)N1CCCC(CNC(=O)C2(c3ccc(Cl)cc3)CC2)C1 (stereo not given)	-24.3%
O=C(NCCc1ccccc1)c1ccc(Cn2c(SCc3cccc(F)c3)nc3cccnc32)cc1	12.6µM*
C=CCNC(=O)N1CCOC(CN(CC(C)C)C(=O)c2ccccc2)C1 (stereo not given)	i
CC(=O)Nc1ccc(CN2C(=O)OC3(CCN(Cc4ccccc4)CC3)C2(C)c2ccccc2)cc1 (stereo not given)	-18.8%
CCOc1ccccc1NC(=O)C1CN(S(=O)(=O)C2CC2)CC12CCCCC2 (stereo not given)	i
CCOC(=O)C1=C(C)N=C2SCCC(=O)N2C1c1ccc(OCc2ccccc2)cc1 (stereo not given)	61.0%
c1ccc(C2=NOC3(CCN(C4COC4)CC3)C2)cc1	3.2%[44.1 µM]
COc1ccc2c(c1)c(CN1C[C@@H](CO)[C@H](c3nc(C)no3)C1)cn2C	10µM*
CC(C)C(=O)N1CCC2(CCC(=O)N(Cc3ccccc3)CC2)CC1	10.5%
O=S(=O)(c1ccccc1)c1nnn2c1nc(NCc1ccncc1)c1ccccc12	-4.7%
CCCCCCSc1nnc2c(n1)OC(C)Nc1ccc(Br)cc1-2 (stereo not given)	3.6%
CC(=O)Nc1ccc(NC(=O)c2ccc3c(c2)N(Cc2cccc(Cl)c2)C(=O)c2ccccc2S3=O)cc1 (stereo not given)	11.2µM*
Cc1ccc(-n2c(C3CCN(C(=O)c4ccc(F)c(Cl)c4)CC3)n[nH]c2=O)cc1	-3.7%
O=C(CCn1ccn2nc3c(c2c1=O)CCCC3)Nc1ccc(F)cc1	i

Source: PubChem
